Assay [1] deals with Plasmodium falciparum Sir2 (PF13_0152, Sir2A). Kind of assay: Plasmodium falciparum Sir2A binding compounds – biochemical, small-molecule microarray, 635 nm fluorescence, primary screen (AID 1098).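 Further: score merges spot fluorescence intensity with its signal-to-noise ratio.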 Particulars: fluorescence 635 nm, higher = more signal.
A short description of assay [2]: probe aDKK1 binding to arrayed compounds – biochemical, biotinylated probe, 635/667 nm fluorescence, primary screen (AID 1099).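 Further: score merges 667nm spot fluorescence with signal to noise across triplicate slides; reference of the scale not given here.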 Particulars: small-molecule microarray, higher = more signal.
A short description of assay [3]: probe aCHRDL2 binding to arrayed compounds – biochemical, biotinylated probe, 635/667 nm fluorescence, primary screen (AID 1100). Particulars: small-molecule microarray, higher = more signal.
Assay [4] is described as follows: change in splice reporter luminescence, either direction, cell-based, HEK293, spliceosome inhibition project, primary screen (AID 1101).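 Further: HEK293 cells carrying a splicing-competent luciferase reporter gene; test concentration not given here.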 The note with it: HEK293 splicing luciferase reporter, 24 h, higher = more signal, called active from +8 up or from −8 down.
Assay [5] has as its target Fibroblast growth factor 10 (Homo sapiens) (UniProt O15520). Nature of the assay: compounds binding fibroblast growth factor 10 – biochemical, small-molecule microarray, 635 nm fluorescence, primary screen (AID 1102). The note with it: FGF10 binding, fluorescence 635 nm, higher = more signal.
Assay [6] concerns glycogen synthase kinase-3 (GSK3A per assay name; protocol says GSK3B). Kind of assay: compounds binding glycogen synthase kinase-3 – biochemical, small-molecule microarray, 635 nm fluorescence, GSK3A, primary screen (AID 1103). Further: the record names both GSK3A and GSK3B. Particulars: fluorescence 635 nm, higher = more signal.
For assay [7], the target named is Epidermal growth factor receptor (Homo sapiens) (UniProt P00533). Nature of the assay: compounds binding epidermal growth factor receptor – biochemical, small-molecule microarray, 635 nm fluorescence, primary screen (AID 1104).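 Further: score merges 667 nm emission intensity with spot signal to noise over triplicate slides.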 The note with it: EGFR binding, higher = more signal.
Assay [8] deals with Follistatin-related protein 3 (Homo sapiens) (UniProt O95633). Nature of the assay: compounds binding follistatin-related protein 3 – biochemical, small-molecule microarray, 635 nm fluorescence, primary screen (AID 1105).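 Further: score merges emission near 667 nm and signal to noise per printed spot across three slides.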 Particulars: FSTL3 binding, higher = more signal.
The target in assay [9] is Dickkopf-related protein 1 (Homo sapiens) (UniProt O94907). Kind of assay: small molecules binding DKK1 protein – biochemical, small-molecule microarray, 635 nm fluorescence scan, primary screen (AID 1106).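 Further: score merges emission near 667 nm with signal to noise over three replicate slides.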 Particulars: higher = more signal.
Assay [10] has as its system Inhibin beta A chain (activin A). Kind of assay: small molecules binding activin A – biochemical, small-molecule microarray, 635 nm fluorescence scan, primary screen (AID 1107).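 Further: mouse activin A protein probed at 4.33 µg/mL on printed slides; score merges bound-protein fluorescence near 667 nm with spot signal-to-noise.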 Particulars: INHBA, higher = more signal.

The source of these data is PubChem BioAssay.

Structures are written as SMILES. Calls of active or inactive are those of the source.

Sequence of Dickkopf-related protein 1 (Homo sapiens) (O94907 whole entry, looked up): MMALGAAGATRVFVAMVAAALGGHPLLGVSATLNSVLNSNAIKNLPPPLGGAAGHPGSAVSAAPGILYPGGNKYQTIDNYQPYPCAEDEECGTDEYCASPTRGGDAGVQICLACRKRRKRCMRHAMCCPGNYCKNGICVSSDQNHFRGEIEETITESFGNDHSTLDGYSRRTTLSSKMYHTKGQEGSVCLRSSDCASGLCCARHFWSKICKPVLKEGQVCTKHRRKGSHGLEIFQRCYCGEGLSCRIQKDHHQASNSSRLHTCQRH
Sequence of Follistatin-related protein 3 (Homo sapiens) (O95633 whole entry, looked up): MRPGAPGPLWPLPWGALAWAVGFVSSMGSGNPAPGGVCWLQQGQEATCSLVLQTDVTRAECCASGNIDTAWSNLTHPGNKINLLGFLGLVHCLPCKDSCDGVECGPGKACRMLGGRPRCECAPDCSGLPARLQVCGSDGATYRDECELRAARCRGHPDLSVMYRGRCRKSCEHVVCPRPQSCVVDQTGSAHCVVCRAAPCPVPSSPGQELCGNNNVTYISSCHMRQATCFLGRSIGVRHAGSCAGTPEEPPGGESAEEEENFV
Sequence of Fibroblast growth factor 10 (Homo sapiens) (O15520 whole entry, looked up): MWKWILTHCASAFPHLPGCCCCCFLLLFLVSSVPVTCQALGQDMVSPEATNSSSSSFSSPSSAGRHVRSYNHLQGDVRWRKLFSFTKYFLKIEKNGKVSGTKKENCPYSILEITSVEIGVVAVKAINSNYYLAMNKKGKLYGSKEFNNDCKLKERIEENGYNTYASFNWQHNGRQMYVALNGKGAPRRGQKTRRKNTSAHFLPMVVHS
Sequence of Epidermal growth factor receptor (Homo sapiens) (P00533 whole entry, looked up): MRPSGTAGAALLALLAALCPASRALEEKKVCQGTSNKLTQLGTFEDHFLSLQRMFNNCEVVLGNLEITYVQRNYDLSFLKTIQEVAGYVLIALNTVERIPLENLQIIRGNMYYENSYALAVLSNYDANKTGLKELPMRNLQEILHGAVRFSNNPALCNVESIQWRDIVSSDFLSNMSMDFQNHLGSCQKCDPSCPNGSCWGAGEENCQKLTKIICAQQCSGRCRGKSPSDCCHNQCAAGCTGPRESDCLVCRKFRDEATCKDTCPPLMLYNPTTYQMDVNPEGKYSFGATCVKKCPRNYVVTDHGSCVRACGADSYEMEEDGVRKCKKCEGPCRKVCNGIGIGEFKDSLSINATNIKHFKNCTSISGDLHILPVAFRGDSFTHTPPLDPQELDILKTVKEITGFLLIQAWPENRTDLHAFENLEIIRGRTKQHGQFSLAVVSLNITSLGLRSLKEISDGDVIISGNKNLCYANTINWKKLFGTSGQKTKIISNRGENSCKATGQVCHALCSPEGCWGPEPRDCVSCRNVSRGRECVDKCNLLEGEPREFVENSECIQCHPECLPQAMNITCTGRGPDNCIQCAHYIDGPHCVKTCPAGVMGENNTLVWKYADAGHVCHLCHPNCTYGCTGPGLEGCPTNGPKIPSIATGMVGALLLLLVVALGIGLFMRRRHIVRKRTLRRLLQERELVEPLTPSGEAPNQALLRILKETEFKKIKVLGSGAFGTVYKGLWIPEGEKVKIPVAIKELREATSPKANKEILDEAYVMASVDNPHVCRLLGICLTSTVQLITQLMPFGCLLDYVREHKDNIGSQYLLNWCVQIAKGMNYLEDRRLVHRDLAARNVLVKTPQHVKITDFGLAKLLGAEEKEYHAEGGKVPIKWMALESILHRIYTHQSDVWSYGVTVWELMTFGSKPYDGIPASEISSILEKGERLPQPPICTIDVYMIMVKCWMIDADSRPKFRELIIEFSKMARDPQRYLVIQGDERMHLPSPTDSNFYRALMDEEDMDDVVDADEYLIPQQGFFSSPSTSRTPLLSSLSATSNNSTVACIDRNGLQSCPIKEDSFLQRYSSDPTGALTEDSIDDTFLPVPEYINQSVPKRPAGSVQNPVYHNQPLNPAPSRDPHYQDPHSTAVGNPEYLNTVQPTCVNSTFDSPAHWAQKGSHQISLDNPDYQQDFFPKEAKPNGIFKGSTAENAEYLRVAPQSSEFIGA

`CC(C)N1C(=O)c2ccccc2[C@@H](C(=O)NCCCN(C)C)[C@@H]1c1ccc(CO)cc1`: the composite z-score in [1] was 1.31; in assay [2] it was 0.744; in [3], 1.01; in [5], 0.0328; in assay [6] it was -0.367; in [7] it was -0.568. The figures for the composite z-score in [8], in assay [9] and in [10] were -0.85, -1.25 and 0.557, respectively. For the same molecule, the z-score in assay [4] is -0.472 (inactive).

In the case of `COCCOC(=O)N1C(=O)[C@@]2(c3cc(C#CCNC(N)=O)ccc31)[C@H](c1ccccc1OCCO)N1[C@H](c3ccccc3)[C@H](c3ccccc3)OC(=O)[C@H]1[C@@H]2C(N)=O`, the composite z-score in assay [1] was found to be 0.806; in [2], 0.117; in assay [3], 0.106; in assay [5] it was 0.848; in assay [6], 0.786; in assay [7], 0.528. The composite z-score in [8] is 1.26; in assay [9], 0.439; in assay [10], 0.719. The z-score in [4] was -0.265 (inactive).

As for `COCCOC(=O)N1C(=O)[C@@]2(c3cc(C#CCCO)ccc31)[C@H](c1ccccc1OCCO)N1[C@H](c3ccccc3)[C@H](c3ccccc3)OC(=O)[C@H]1[C@@H]2C(=O)N1CCN(c2ncccn2)CC1`, the composite z-score in assay [1] came out at 0.55; in assay [2], 0.75; in assay [3], 0.537; in [5] it was 0.74; in assay [6], 1.22; in [7], 0.965. Also, the composite z-score was determined as 1.39 in [8], 0.682 in assay [9] and 0.617 in assay [10]. Also, the z-score in [4] was -0.381 (inactive).

With `COC(=O)C[C@@H]1C[C@H](C)[C@]2(O1)C(=O)N(Cc1ccccc1)c1ccc(NC(C)=O)cc12`, the composite z-score is 0.0968 in assay [1]; -0.148 in assay [2]; -0.448 in assay [3]; 0.603 in [5]; 0.141 in assay [6]; 0.324 in assay [7]. In addition, the composite z-score stood at 0.389 in assay [8], 0.355 in [9] and 0.4 in assay [10]. The z-score in [4] is 0.247 (inactive).

With `C=CC[C@]1(C(=O)N2CCOCC2)N=C(c2ccc(OCCCO)cc2)O[C@H]1c1ccccc1`, the composite z-score was 1.44 in assay [1]; 0.573 in [2]; 1.01 in assay [3]; 0.182 in [5]; 1.28 in assay [6]; -0.201 in [7]. The composite z-score is -0.524 in [8], 0.142 in assay [9] and 0.862 in assay [10]. The z-score in assay [4] is -0.0214 (inactive).

On to `COC(=O)[C@@]1(Cc2ccc(OC)cc2)[C@H]2c3cc(C(=O)N4CCCC4)n(Cc4cc(F)cc5c4OCOC5)c3C[C@H]2CN1C(=O)c1ccccc1`, for which the composite z-score in assay [1] is 0.782; in [2], 0.9; in [3], 0.984; in [5], 0.608; in [6], 0.573; in assay [7], 0.0471. Besides, the results for the composite z-score in [8], in assay [9] and in assay [10] were 0.326, -0.451 and 0.795, respectively. In assay [4], the z-score is -2.73 (inactive).

For `C=CCNC(=O)[C@H]1[C@@H]2C(=O)O[C@@H](c3ccccc3)[C@@H](c3ccccc3)N2[C@@H](c2ccc(O)cc2)[C@]12C(=O)N(C(=O)OCCOC)c1ccc(C#CCCO)cc12`, the composite z-score in [1] is 1.29; in assay [2], 0.303; in [3] it was 0.272; in [5] it was 1.18; in assay [6], 0.713; in assay [7], -0.248. For the same molecule, the composite z-score in [8] is -0.0994; in assay [9] it was -0.0705; in assay [10], 0.681. Also, the z-score in [4] is 0.271 (inactive).

Consider `COC(=O)[C@@]1(Cc2ccccc2N=[N+]=[N-])COC(c2ccc(OCCCO)cc2)=N1`, for which the composite z-score is 1.48 in assay [1]; 0.89 in [2]; 1.26 in [3]; 0.0938 in assay [5]; 0.478 in [6]; -0.3 in assay [7]. In addition, the composite z-score was -0.0373 in [8], -0.349 in assay [9] and 1.52 in [10]. In addition, in [4], the z-score was -0.127 (inactive).

Turning to `O=C1O[C@H](c2ccccc2)[C@H](c2ccccc2)N2[C@H]1[C@@H](C(=O)N1CCN(c3ncccn3)CC1)[C@]1(C(=O)Nc3ccccc31)[C@H]2c1ccc(OCCO)cc1`, the composite z-score in assay [1] is 0.348; in [2], -0.0864; in [3] it was 0.174; in assay [5], 1.29; in assay [6], 1.22; in assay [7], 0.665. Also, the composite z-score in assay [8] turned out to be 1.32; in assay [9], 0.632; in assay [10], 0.395. Moreover, in assay [4], the z-score was -1.15 (inactive).

Regarding `[N-]=[N+]=Nc1ccccc1[C@@H]1OC(c2ccc(OCCCO)cc2)=N[C@]1(CCS(=O)(=O)c1ccccc1)C(=O)N1CCOCC1`, the composite z-score in assay [1] is 1.43; in [2], 1.04; in assay [3], 0.994; in [5] it was 1.37; in assay [6], 1.09; in [7] it was 0.569. Moreover, the composite z-score came to 1.36 in assay [8], 0.14 in assay [9] and 1.58 in assay [10]. Besides, the z-score in assay [4] is -0.4 (inactive).

Regarding `COCCOC(=O)N1C(=O)[C@@]2(c3cc(C#CCC(C(=O)OC)C(=O)OC)ccc31)[C@H](C(=O)N1CCCCCCC1)[C@H]1C(=O)O[C@H](c3ccccc3)[C@H](c3ccccc3)N1[C@@H]2c1ccc(OCCO)cc1`, the composite z-score in [1] was 1.74; in assay [2], 2.72; in assay [3], 1.65; in assay [5], 1.45; in assay [6], 1.35; in assay [7] it was 1.76. The values for the composite z-score in [8], in [9] and in assay [10] were 1.65, 2.25 and 1.62, respectively. Moreover, the z-score in assay [4] is 0.161 (inactive).

Turning to `O=C1O[C@H](c2ccccc2)[C@H](c2ccccc2)N2[C@H]1[C@@H](C(=O)O)[C@]1(C(=O)Nc3ccc(C#CC4(O)CCCCCC4)cc31)[C@H]2c1ccc(OCCO)cc1`, the composite z-score in assay [1] is 0.303; in assay [2], 0.2; in assay [3] it was 0.388; in assay [5], 0.299; in assay [6], 0.132; in assay [7] it was -0.329. Further, the composite z-score in assay [8] is 0.418; in assay [9] it was -0.623; in [10], -0.374. The z-score in [4] was -0.117 (inactive).

On to `COCCOC(=O)N1C(=O)[C@@]2(c3cc(C#CC4(O)CCCCCC4)ccc31)[C@H](C(=O)N1CCCCCCC1)[C@H]1C(=O)O[C@H](c3ccccc3)[C@H](c3ccccc3)N1[C@@H]2c1ccccc1OCCO`, for which the composite z-score in [1] amounted to 1.6; in assay [2] it was 1.56; in [3] it was 1.44; in [5], 0.933; in assay [6], 1.32; in assay [7], 0.75. Also, the figures for the composite z-score in assay [8], in assay [9] and in assay [10] were 1.46, 1.18 and 1.63, respectively. Besides, the z-score in [4] was 0.0811 (inactive).

With `O=C1OCCC=C[C@H]2OC34C=CCN(c5ccc6ccccc6c5)C(=O)[C@H]3N(CCCCCO)C(=O)[C@@H]4C12` (stereo not given in full), the composite z-score is 1.8 in assay [1]; 0.0672 in assay [2]; 0.597 in assay [3]; -0.408 in [5]; -0.224 in assay [6]; -0.162 in assay [7]. Moreover, the figures for the composite z-score in assay [8], in [9] and in assay [10] were -0.662, -0.731 and 0.218, respectively. Also, the z-score in assay [4] is -0.606 (inactive).
